NS1 function inh: qHTS Assay for Inhibitors of Influenza NS1 Protein Function; 0.4% of 270,000 active; AID 2326, 2010; Potency, µM (series often up to 46.1 µM); calls by dose curve; also: actives are rising curves; nearly all actives have a fitted effect of over 50% in size
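Growth recovery, yeast-based: influenza A NS1 expressed in S. cerevisiae causes slow growth, and suppressors are detected by OD600. The parent strain without NS1 is used as positive control.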
Pf growth 48h: Primary qHTS for delayed death inhibitors of the malarial parasite plastid, 48 hour incubation; P. falciparum luciferase growth in erythrocytes, 48 h; Potency, µM (doses to about 28.7 µM), most hits filed as inhibitors; 5.9% of 310,000 active; AID 504832, 2011
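Luciferase-expressing P. falciparum in infected erythrocytes (2% hematocrit, 0.1% parasitemia final) in RPMI 1640/0.5% Albumax were exposed to compound for 48 hours at 37 C, 5% CO2; growth read as luminescence.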
AMA1 RON2 block: qHTS for Inhibitors of AMA1-RON; Towards Development of Antimalarial Drug Lead: Primary Screen; Plasmodium falciparum AMA1 (3D7) - RON2 peptide interaction; AlphaScreen AMA1-biotinylated RON2 peptide binding; Potency, µM (highest dose often 58.2 µM), most hits filed as inhibitors; 0.2% of 360,000 active; AID 720542, 2013; also: nearly all actives have a fitted effect of over 45% in size
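AMA1 (3D7) with his tag at 25 nM final met compounds first, then biotinylated RON2 peptide at 25 nM; detection used donor plus acceptor beads, 10 µg/mL apiece, read by AlphaScreen after 30 min at room temperature.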
Pf growth 96h: Primary qHTS for delayed death inhibitors of the malarial parasite plastid, 96 hour incubation | P. falciparum luciferase reporter growth, 96 h | Potency, µM (series often up to 28.7 µM), hits mostly inhibitors | 6.9% of 320,000 active | AID 504834, 2011
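Infected RBCs, 2% Hct / 0.05% parasitemia final; luciferase-reporter P. falciparum; cpd 96 h, 37 C, 5% CO2; luciferase detection reagent; luminescence.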
Sm TGR inh: qHTS Assay for the Inhibitors of Schistosoma Mansoni Peroxiredoxins. Schistosoma mansoni thioredoxin glutathione reductase (TGR), Q962Y6. AID 485364, 2010. purified TGR, DTNB reduction, TNB absorbance 405 nm. Potency, µM (series often up to 114 µM), usual class: inhibitors. 3% of 360,000 active; also: nearly all actives have a fitted effect of over 60% in size
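TGR 20 nM + NADPH 100 uM (dispensed conc.), cpd preinc 15 min RT; start with NADPH (500 uM addition) then DTNB (15 mM addition). Kinetic TNB absorbance, 405 nm filter. Four-parameter Hill fit across titration.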
Hits are given with their value; [ ] = remark or other dose. This is a sample that favours compounds with a hit; in the whole collection about 11% have one here. Unless noted, calls follow the shape of the dose curve; as a rule, active = well fitted curve in the direction sought with a large enough effect; inconclusive = small, poorly fitted or top-dose-only effect, or another doubt; inactive = no such curve, though single readings can be large; an effect the other way counts as inactive or inconclusive.

`O=C(COc1cccc(F)c1)NNC(=O)Cc1ccc(S(=O)(=O)N2CCOCC2)s1` gave Pf growth 48h inconclusive, AMA1 RON2 block inactive, Pf growth 96h inconclusive and Sm TGR inh inactive.
O=C(Nc1ccccc1)Nc1nc(-c2ccc(F)c(F)c2)cs1 was read as NS1 function inh inactive, Pf growth 48h 12µM, AMA1 RON2 block inactive, Pf growth 96h 13µM and Sm TGR inh inactive.
Screening COc1cc(C2=NOC(C(=O)Nc3ccc4c(c3)OCO4)C2)cc(OC)c1OC (centres undefined) returned NS1 function inh inactive, Pf growth 48h 2.94µM, AMA1 RON2 block inactive, Pf growth 96h inactive and Sm TGR inh inactive.
For COc1cc(Cl)cc(CN2CCC(CCC(=O)NC3CC3)CC2)c1OC the results were NS1 function inh inconclusive, Pf growth 48h inconclusive, AMA1 RON2 block inactive, Pf growth 96h 13.1µM and Sm TGR inh inactive.
For COC(=O)c1ccsc1NC(=O)CN1C(=O)CCC1=O the results were NS1 function inh inactive, Pf growth 48h inactive, AMA1 RON2 block inactive, Pf growth 96h inactive and Sm TGR inh inactive.
`CC1=N/C(=C/c2ccco2)C(=O)O1` gave Pf growth 48h inactive, AMA1 RON2 block inactive, Pf growth 96h inactive and Sm TGR inh 28.2µM.
Screening CC(=O)NCc1c(I)c(NC(C)=O)c(I)c(C(=O)O)c1I returned Pf growth 48h inactive and Pf growth 96h inactive.
For CCOC(=O)c1nnn(-c2nonc2N)c1-c1ccc(Br)cc1 the results were Pf growth 48h inconclusive, AMA1 RON2 block inactive, Pf growth 96h inactive and Sm TGR inh inactive.
`COc1ccc(CC2(CO)CCN(S(=O)(=O)c3cccc4cccnc34)CC2)cc1` gave NS1 function inh inactive, Pf growth 48h inactive, AMA1 RON2 block inactive, Pf growth 96h 11.7µM and Sm TGR inh inactive.
Screening Cc1ccc(S(=O)(=O)/N=C2/NC(=O)/C(=C/c3ccc(Br)o3)S2)cc1 returned NS1 function inh inactive, Pf growth 48h inactive, AMA1 RON2 block inactive, Pf growth 96h inactive and Sm TGR inh 22.4µM.
Cc1cc(NC(=O)CSc2nc(N)c(NC(=O)c3ccco3)c(=O)[nH]2)no1 was read as NS1 function inh inactive, Pf growth 48h inactive, AMA1 RON2 block inactive, Pf growth 96h inactive and Sm TGR inh inactive.
`NC(N)=N/N=C/c1ccc(Br)cc1` gave Pf growth 48h 12µM, AMA1 RON2 block inactive, Pf growth 96h inactive and Sm TGR inh inactive.
COc1ccc2ccc3c(c2c1)N=CC1(O3)N(C)c2ccccc2C1(C)C (centres undefined) was read as NS1 function inh inactive, Pf growth 48h inactive, AMA1 RON2 block inactive, Pf growth 96h inconclusive and Sm TGR inh 22µM.
Screening COc1ccc(C2=NOC(Cn3nc(C(=O)NCc4ccc(OC(F)(F)F)cc4)cc3-c3ccccc3)C2)cc1 (centres undefined) returned Pf growth 48h 10.4µM, AMA1 RON2 block inactive, Pf growth 96h inactive and Sm TGR inh inactive.
c1cc2c(cc1CN1CCN(C3CCCCCC3)CC1)OCO2 was read as NS1 function inh inactive, Pf growth 48h inactive, AMA1 RON2 block inconclusive, Pf growth 96h inactive and Sm TGR inh inactive.
Screening Cc1cccc(Oc2nc(-c3ccncc3)nc3ccccc23)c1 returned NS1 function inh inactive, Pf growth 48h 1.65µM, AMA1 RON2 block inactive, Pf growth 96h 1.47µM and Sm TGR inh inactive.
CC(C(=O)Nc1cccc(Br)c1)c1ccc([N+](=O)[O-])cc1 (centres undefined) was read as NS1 function inh inactive, Pf growth 48h 10.4µM, AMA1 RON2 block inactive, Pf growth 96h inconclusive and Sm TGR inh inactive.
`CC(C)CCN1CCC(n2nccc2NC(=O)c2ccc3c(c2)OCO3)CC1` gave NS1 function inh inactive, Pf growth 48h inactive, AMA1 RON2 block inactive, Pf growth 96h inactive and Sm TGR inh inactive.
COc1ccc(-c2nnc3sc(COc4ccccc4)nn23)cc1 was read as NS1 function inh inactive, Pf growth 48h inactive, AMA1 RON2 block inactive, Pf growth 96h inactive and Sm TGR inh inactive.
For CCC(=O)OC1=C(C(C)=O)N(Cc2ccccc2)S(=O)(=O)c2ccccc21 the results were Sm TGR inh inactive.
For COc1ccccc1C1C2CCCCC2(O)CCN1CC(=O)Nc1ccccc1 (centres undefined) the results were NS1 function inh inactive, Pf growth 48h inconclusive, AMA1 RON2 block inactive, Pf growth 96h inconclusive and Sm TGR inh inactive.
For CCn1nc([N+](=O)[O-])c(C(C#N)c2nc3cc(C(F)(F)F)ccc3s2)c(Cl)c1=O (centres undefined) the results were NS1 function inh inactive, AMA1 RON2 block inconclusive, Pf growth 96h inactive and Sm TGR inh 4µM.
CCOC(=O)C1=C(C)OC(N)=C(C#N)C1c1cc(C)sc1C (centres undefined) was read as NS1 function inh inactive, Pf growth 48h inactive, AMA1 RON2 block inactive, Pf growth 96h inactive and Sm TGR inh inactive.
For COc1ccc(OC)c(CN2CCN(C(=O)c3cccc(S(=O)(=O)Nc4ccc(F)cc4)c3)CC2)c1 the results were AMA1 RON2 block inactive[11.6 µM].
`Cc1cccc(-c2oc3ccccc3c2-c2ccc3c(c2)OCO3)c1` gave NS1 function inh inactive, Pf growth 48h inconclusive, AMA1 RON2 block inactive, Pf growth 96h 9.28µM and Sm TGR inh inactive.
Screening Cc1nn(-c2cccc(Cl)c2)nc1C(=O)Nc1cccc(C(=O)NC2CC2)c1 returned Pf growth 48h 15µM, AMA1 RON2 block inactive, Pf growth 96h inconclusive and Sm TGR inh inactive.
Cc1cc(C)n(Cc2ccc(Cl)cc2Cl)c(=O)c1S(=O)(=O)c1ccccc1 was read as NS1 function inh inactive, Pf growth 48h 13.1µM, AMA1 RON2 block inactive, Pf growth 96h inconclusive and Sm TGR inh inactive.
Screening CCC(C)[C@H](NC(=O)[C@@H]1Cc2c([nH]c3ccccc23)C2c3ccccc3C(=O)N21)C(=O)N1CCC[C@@H]1C(=O)O (some centres undefined) returned NS1 function inh inconclusive, Pf growth 48h inconclusive, AMA1 RON2 block inactive, Pf growth 96h 10µM and Sm TGR inh inactive.
For CC1=CC2=NC(=O)/C(=C\c3cc(C)n(-c4ccccc4)c3C)C(=N)N2O1 the results were NS1 function inh inactive, Pf growth 48h inconclusive, AMA1 RON2 block inactive, Pf growth 96h inconclusive and Sm TGR inh inactive.
Screening C/C(=N\NC(=O)c1ccc(CN2CCc3ccccc3C2)cc1)c1ccccc1O returned Pf growth 48h inconclusive, AMA1 RON2 block inactive, Pf growth 96h inactive and Sm TGR inh inactive.
Screening CN1CCc2nc(SCC(=O)Nc3ccc(OC(F)(F)F)cc3)c(C#N)c(-c3cccs3)c2C1 returned NS1 function inh inconclusive, Pf growth 48h inactive, AMA1 RON2 block inactive, Pf growth 96h inactive and Sm TGR inh 35µM.
`CC1Oc2ccccc2N(CC(=O)Nc2ccc3c(c2)OCO3)C1=O` (centres undefined) gave NS1 function inh inactive, Pf growth 48h inactive, AMA1 RON2 block inactive, Pf growth 96h inactive and Sm TGR inh inactive.
Screening C1=C(c2cc3ccccc3cn2)CCCC1 returned AMA1 RON2 block inactive.

From PubChem
